Experimental data taken from PubChem BioAssay (NCI).
About 83,000 compounds went through this panel and 20% of them were active in at least one assay; those are over-represented in the sample as a whole.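 48-hour exposure, single concentration, 96-well plates; percent growth endpoint where 0 means no net growth. Active: below 10.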 Unmarked numbers belong to inactive results. Activity calls are given as the source filed them.

System: HT29 colon
Experiment: NCI-60 one-dose screen, 48 h (100 = growth as untreated, 0 = no growth, -100 = all killed)
Details: 10 µM unless noted
Method: Growth inhibition of the HT29 human tumor cell line is measured as a screen for anti-cancer activity. Cells are grown in 96 well plates and exposed to the test compound for 48 hours. Compounds are tested at a single concentration, which is 10^-5 M for most compounds. The reported endpoint is percent growth (GI% or GIPRCNT), where numbers from 0 - 100% represent growth inhibition, and numbers from -100% - 0 represent cell death. For example, a value of 40 represents 60% growth inhibition. A value of 0 means no net growth occurred over the course of the experiment. A value of -40 indicates 40% of cells at the beginning of the experiment died by the end of the experiment. A value of -100 means all cells are dead at the end of the experiment.
NCI-60 Human Tumor Cell Lines Screen was performed using the standard one-dose NCI protocol, which is described in more detail at https://dtp.cancer.gov/discovery_development/nci-60/default.htm.
Compounds with GIPRCNT values below 10 were considered active. Activity score was based on GIPRCNT using the following formula: […]
Score is 0 for GIPRCNT values of 100 or above, 50 for GIPRCNT values of 0, and 100 for GIPRCNT values of -100.

**Q.** How did the growth turn out when `O=C1NC(=O)C(=Cc2cn(Cc3ccccc3)c3ccccc23)C(=O)N1` was run?
**A.** 105%

**Q.** Which growth does the source give for `COc1cc(CNCCc2ccc(Cl)cc2)cc(OC)c1O` here?
**A.** 64.4%

**Q.** `O=S(=O)(c1ccc(Cl)cc1)C(Cl)(Cl)Cl` was tested. Which growth did it give?
**A.** 12.2%

**Q.** With `O=C(CCF)c1ccc(O)cc1` as the compound, how does the growth read?
**A.** 98.2%

**Q.** For `CCOc1cc(/C=N\Nc2nnc(C)n2N)c(C)cc1N(CCCl)CCCl`, which growth is on record?
**A.** 23.9%

**Q.** How did the growth turn out when `CC[C@]12C=CCN3CC[C@@]4(c5ccc(OC)cc5N(C)[C@H]4[C@@](O)(C(=O)OC)[C@@H]1OC(=O)CCCN1CCN(CCCC(=O)O[C@@H]4[C@]5(CC)C=CCN6CC[C@@]7(c8ccc(OC)cc8N(C)[C@H]7[C@@]4(O)C(=O)OC)[C@@H]65)CC1)[C@@H]32` was run?
**A.** -81.3% (active)

**Q.** How did the growth turn out when `O=C1NC(=O)C(CN2C(=O)C3(c4ccccc42)[C@H](Cl)C(=O)N3c2ccccc2)C(=O)N1` (stereo not given in full) was run?
**A.** 98.3%

**Q.** Which growth does the source give for `COc1cc(C2(C#N)CCN(C)CC2)cc(OC)c1OC` here?
**A.** 101%

**Q.** How did the growth turn out when `O=c1cc[nH]c(=O)o1` was run?
**A.** 95.9%

**Q.** `CC1(C)N=C(N)N=C(N)N1c1cccc(C(=O)Nc2cccc(S(=O)(=O)F)c2)c1` was tested. Which growth did it give?
**A.** 109%

**Q.** With `N#CC1=C(N)Oc2cc3c(cc2C1c1cccs1)OCO3` (stereo not given) as the compound, how does the growth read?
**A.** 8.98% (active)

**Q.** With `CC(=O)O[C@H]1CC[C@H]2[C@@H]3CC[C@H]4CC=C(C)C[C@]4(C)[C@H]3CC[C@]12C` as the compound, how does the growth read?
**A.** 98.4%

**Q.** With `O=C(O)CC(Br)C(=O)CBr` (stereo not given) as the compound, how does the growth read?
**A.** 109%

**Q.** Which growth does the source give for `O=C(CF)N(O)c1ccc(/C=C/c2ccccc2)cc1` here?
**A.** 57.6%

**Q.** Which growth does the source give for `COC1=CC(=O)OC(CCc2ccc3c(c2)OCO3)C1` (stereo not given) here?
**A.** 97.1%

**Q.** With `CC1COC(=O)C1` (stereo not given) as the compound, how does the growth read?
**A.** 98.2%

**Q.** For `CO[C@@H]1[C@H](OC(=O)NC(=O)CCl)CC[C@]2(CO2)[C@H]1[C@@]1(C)O[C@@H]1CC=C(C)C`, which growth is on record?
**A.** 58.1%

**Q.** How did the growth turn out when `O=C(O)C1(Br)CC12c1ccccc1-c1ccccc12` (stereo not given) was run?
**A.** 104%

**Q.** Which growth does the source give for `COc1cc(C2=NN(c3ccccc3)C(c3sc(N(CCCl)CCCl)nc3Cl)C2)cc(OC)c1OC` (stereo not given) here?
**A.** 84.5%

**Q.** Which growth does the source give for `CC(=O)C1CCC2C3CC=C4CC(OC(=O)Cc5ccc(N(CCCl)CCCl)cc5)CCC4(C)C3CCC12C` (stereo not given) here?
**A.** 83.2%

**Q.** For `CCCCCCCC(=O)OCC/C=C/C1OC1C1OC(=O)/C=C\C=C\c2nc(oc2C)/C=C(/C)CCC2OC2C1OC(=O)NC(C)=O` (stereo not given), which growth is on record?
**A.** 4.62% (active)

**Q.** For `NC(=O)C(Cl)Cl`, which growth is on record?
**A.** 116%

**Q.** For `CCN(CC)c1ccc(C=C2C(=O)NC(=S)NC2=O)cc1`, which growth is on record?
**A.** 92.2%

**Q.** For `COC(=O)C[Se]C(=O)c1ccccc1OC(C)=O`, which growth is on record?
**A.** 33.2%

**Q.** For `CC(C)(C)N(Cc1ccccc1)N=O`, which growth is on record?
**A.** 104%

**Q.** Which growth does the source give for `C[As](=O)(O)c1ccc(C(=O)O)cc1` here?
**A.** 108%

**Q.** `CCC1([N+](=O)[O-])COP(=O)(NCc2cccnc2)OC1` (stereo not given) was tested. Which growth did it give?
**A.** 116%

**Q.** Which growth does the source give for `CC1=C(SCCC(=O)OCC(=O)NCCC[Te]c2ccccc2)C(=O)c2ccccc2C1=O` here?
**A.** 11.2%

**Q.** How did the growth turn out when `NC(=O)C(Br)CBr` (stereo not given) was run?
**A.** -21.8% (active)

**Q.** How did the growth turn out when `C#CC1(O)CCC2(C)C(CCC3C4CCC(=O)C4(C)CCC32)C1` (stereo not given) was run?
**A.** 86.9%

**Q.** Which growth does the source give for `O=C1c2ccccc2C(=O)N1[N+](=O)[O-]` here?
**A.** 102%

**Q.** For `CC1([N+](=O)[O-])COP(=O)(Nc2ccc(F)cc2)OC1` (stereo not given), which growth is on record?
**A.** 96.5%

**Q.** For `CC1(C)N=C(N)N=C(N)N1c1ccc(CNC(=O)Nc2ccc(S(=O)(=O)F)c(Cl)c2)c(Cl)c1`, which growth is on record?
**A.** 7.61% (active)

**Q.** `OB([O][Hg][c]1ccccc1)[O][Hg][c]1ccccc1` was tested. Which growth did it give?
**A.** -55.8% (active)

**Q.** For `C/C(=N/OC(=O)N(C)C)c1cc(Cl)ccc1Cl`, which growth is on record?
**A.** 100%

**Q.** With `CC(=O)[O][Hg][CH2]C1(C)COC(C)([CH2][Hg][O]C(C)=O)CO1` (stereo not given) as the compound, how does the growth read?
**A.** -25.6% (active)

**Q.** How did the growth turn out when `O=C(NCc1ccc([N+](=O)[O-])cc1)Nc1ccc(S(=O)(=O)F)cc1` was run?
**A.** 91.9%

**Q.** Which growth does the source give for `CNC(=O)Oc1ccccc1-c1ccccc1` here?
**A.** 101%

**Q.** With `Oc1ccccc1OB(Oc1ccccc1O)N(CCCl)CCCl` as the compound, how does the growth read?
**A.** 85.9%

**Q.** How did the growth turn out when `COc1cc(C2CC(=O)Nc3nc(N)[se]c32)c(OC)c2c1OCO2` (stereo not given) was run?
**A.** 98.5%
